Experimental data from PubChem BioAssay (Tox21).
Inconclusive results are not listed. Where a call stands in place of a potency, no number is given. The source made the active and inactive calls. The call rests on the fitted dose curve; in most records, active means well fitted inhibition curve with a large enough effect in the repeat runs; inconclusive means weak or mixed curves; inactive means flat fitted curve, though single readings scatter.

The compounds below were run against Voltage-gated inwardly rectifying potassium channel KCNH2 (Homo sapiens) (UniProt Q12809) (assay: Human Ether-a-go-go-Related Gene (hERG) channel small molecule antagonists: fluorescence cell-based qHTS assay (AID 1671200; further: nearly all actives have a fitted effect of over 50% in size)). Settings: hERG-U2OS cells, FluxOR thallium flux fluorescence; series mostly up to 76.8 µM.
Voltage-gated inwardly rectifying potassium channel KCNH2 (Homo sapiens), sequence (Q12809 whole entry, looked up): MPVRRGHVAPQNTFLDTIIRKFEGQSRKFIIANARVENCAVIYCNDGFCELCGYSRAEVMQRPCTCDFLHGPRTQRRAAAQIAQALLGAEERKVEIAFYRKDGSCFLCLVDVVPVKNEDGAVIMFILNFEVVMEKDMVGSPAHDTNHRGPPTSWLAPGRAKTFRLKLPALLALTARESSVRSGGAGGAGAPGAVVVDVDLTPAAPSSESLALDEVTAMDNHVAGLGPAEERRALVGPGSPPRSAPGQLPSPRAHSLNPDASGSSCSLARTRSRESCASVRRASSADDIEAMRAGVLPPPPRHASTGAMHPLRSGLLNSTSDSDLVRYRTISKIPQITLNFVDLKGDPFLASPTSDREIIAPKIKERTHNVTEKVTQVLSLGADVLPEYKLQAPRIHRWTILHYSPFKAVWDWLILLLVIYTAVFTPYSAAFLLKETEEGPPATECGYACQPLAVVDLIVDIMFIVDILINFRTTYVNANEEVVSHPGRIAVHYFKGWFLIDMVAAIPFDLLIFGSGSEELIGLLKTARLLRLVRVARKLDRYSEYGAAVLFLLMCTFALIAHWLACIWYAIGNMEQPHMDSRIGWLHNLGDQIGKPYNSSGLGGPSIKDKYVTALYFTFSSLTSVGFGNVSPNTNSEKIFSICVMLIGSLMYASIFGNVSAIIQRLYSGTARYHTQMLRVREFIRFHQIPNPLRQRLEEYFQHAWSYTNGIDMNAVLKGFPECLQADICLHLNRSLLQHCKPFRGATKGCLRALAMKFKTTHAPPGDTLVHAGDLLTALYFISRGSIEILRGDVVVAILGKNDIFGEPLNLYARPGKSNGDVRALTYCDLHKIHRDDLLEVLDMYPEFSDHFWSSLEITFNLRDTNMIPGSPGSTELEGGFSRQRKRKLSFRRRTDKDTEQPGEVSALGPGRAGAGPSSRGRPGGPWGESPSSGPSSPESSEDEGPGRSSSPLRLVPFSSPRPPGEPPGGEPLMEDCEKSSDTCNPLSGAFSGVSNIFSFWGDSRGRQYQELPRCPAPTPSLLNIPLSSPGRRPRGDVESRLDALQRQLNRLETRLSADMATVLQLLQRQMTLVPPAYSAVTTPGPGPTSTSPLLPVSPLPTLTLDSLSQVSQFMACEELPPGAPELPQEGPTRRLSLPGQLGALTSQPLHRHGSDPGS
Source text: National Center for Advancing Translational Sciences [NCATS]
U.S. Environmental Protection Agency [EPA]
National Institutes of Environmental Health Sciences [NIEHS]
National Toxicology Program [NTP]
U.S. Food and Drug Administration [FDA]
Mutations in the hERG channel cause Long QT (LQT) syndrome. LQT syndrome is a cardiac disorder which can cause ventricle arrhythmia and sudden death. Additionally, compounds which block the hERG channel can cause acquired LQT syndrome. Several FDA approved drugs have been removed from the market due to their hERG blocking activity. A cell-based hERG channel inhibition assay can be used to screen chemical compounds that inhibit hERG channel. This assay measures hERG channel activity using thallium ions as surrogate ions to measure potassium into the cells.
Tox21 Assay Protocol Summary:
hERG-U2OS cells were resuspended in culture medium and dispensed into 1536-well, black wall/clear-bottom plates at 1000cells/well/3uL using a Multidrop Combi dispenser (Thermo Fisher, Waltham, MA). After plates were incubated at 37 C overnight, 3 uL of Loading Buffer provided by FluxOR II Potassium Ion Channel Assay kit (Thermo, Carlsbad, CA) was added to each well. The assay plates were then incubated at room temperature in the dark for 1h. […] After the assay plates were incubated at room temperature for 10 min, 1 uL of Stimulus Buffer provided by FluxOR II Potassium Ion Channel Assay kit was added into each well and fluorescence intensity (480nm excitation/540nm emission) was continuously measured for 2 min at 1 second intervals using a Functional Drug Screening System (FDSS) 7000EX kinetic plate reader (Hamamatsu, Japan).
Potency means the concentration at half of the fitted maximal effect.

SMILES	activity change, negative = inhibition	Potency
CCCCCCCCCCCCCCCCBr	1.22% [at 15.8 µM] (inactive)	–
COC(=O)[C@@H]1CC2=CC(=O)CC[C@]2(C)[C@@]23O[C@@H]2C[C@@]2(C)[C@@H](CC[C@@]24CCC(=O)O4)[C@H]13	–	inactive
CC(CCO)CCc1ccccc1 (stereo not given)	–	inactive
CN1CCN(c2c(F)cc3c(=O)c(C(=O)O)cn4c3c2OCN4C)CC1	-1.8% [at 15.8 µM] (inactive)	–
CC(C)(O)c1ccccc1CC[C@@H](SCC1(CC(=O)O)CC1)c1cccc(/C=C/c2ccc3ccc(Cl)cc3n2)c1	–	inactive
CCOC(=O)N1CCC(n2c(=O)[nH]c3cc(Cl)ccc32)CC1	–	inactive
CSc1ccc(Oc2ccc(S(N)(=O)=O)cc2CN(C)C)cc1C	–	6.92 µM (active)
Nc1ccc(S(=O)(=O)O)c(N)c1	–	inactive
Cc1c(C(=O)NN2CCCCC2)nn(-c2ccc(Cl)cc2Cl)c1-c1ccc(Cl)cc1	–	2.13 µM (active)
CCN(Cc1cccc(S(=O)(=O)O)c1)c1ccc(C(=C2C=CC(=[N+](CC)Cc3cccc(S(=O)(=O)[O-])c3)C=C2)c2ccccc2)cc1	–	inactive
COCC(O)CO (stereo not given)	–	inactive
O=C(CS)OCCOC(=O)CS	–	inactive
O=S(=O)(c1ccccc1)c1ccc(Cl)cc1	–	inactive
Cn1c(=O)c2c(ncn2CC(=O)O)n(C)c1=O	–	inactive
Cc1nc2ccccn2c(=O)c1CCN1CCC(C(=O)c2ccc(F)cc2)CC1	–	9.52 µM (active)
CC(C)=CC=O	–	inactive
CC(COc1ccc(C(C)(C)C)cc1)OS(=O)OCCCl (stereo not given)	–	inactive
CC(N)CN (stereo not given)	–	inactive
Cc1ccc(S(=O)(=O)NC2CCCCC2)cc1	–	inactive
COC(=O)CC(=O)C(C)(C)C	–	inactive

SMILES	activity change, negative = inhibition	Potency
CC(C)(CCl)c1ccccc1	–	inactive
Cc1cc(C(=C2C=CC(=Nc3ccc(S(=O)(=O)O)cc3S(=O)(=O)O)C=C2)c2ccc(Nc3ccc(S(=O)(=O)O)cc3)cc2)ccc1N	–	inactive
CC(C)C(=O)O	–	inactive
CCc1c2c(nc3ccc(OC(=O)N4CCC(N5CCCCC5)CC4)cc13)-c1cc3c(c(=O)n1C2)COC(=O)[C@]3(O)CC	–	inactive
CCCOC(=O)c1ccc(N)cc1	–	inactive
O=S1OCCO1	–	inactive
C=CC(C)=CCC=C(C)C	–	inactive
CCCCCCCC/C=C\CCCCCCCC(=O)OC(CO)CO	–	inactive
O=C(Nc1ccccc1)Nc1ccccc1	–	inactive
OCCSc1ccccc1	–	inactive
CNC(=O)N(c1ccccc1)c1ccccc1	–	inactive
CCCCCCOC(=O)CCCCCCCC(=O)OCCCCCC	–	inactive
COC(OC)(C(=O)c1ccccc1)c1ccccc1	–	inactive
CCCCCCCCSCCO	–	inactive
CC(C)CCCCCCOC(=O)CCCCC(=O)OCCCCCCC(C)C	–	inactive
CC(=O)OCC(=O)[C@@]12OC(C)(C)O[C@@H]1C[C@H]1[C@@H]3C[C@H](F)C4=CC(=O)C=C[C@]4(C)[C@@]3(F)[C@@H](O)C[C@@]12C	–	inactive
[O]=[Bi]	-0.289% [at 6.97 µM] (inactive)	–
CCCOCCOCCO	–	inactive
COC(=O)c1cc(S(N)(=O)=O)ccc1OC	–	inactive
CCn1nc(C)c2c1C(=O)NCC(c1ccc(O)cc1)=N2	–	inactive
